Reference: the supplement of paper PMC8975748
± gives the standard deviation of the averaged measurements.

Assays:
[1] = system: Saccharomyces cerevisiae BY4741 SeMeCo community; assay: mean cell size (pixel area) (pixels); higher = larger cells; details: 10 µM; 24 h; SM minimal medium
In short: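 A fluorescent Saccharomyces cerevisiae BY4741 community carrying four plasmids was used, with each plasmid complementing one auxotrophy and bearing a fluorescent marker. An overnight preculture at OD600 = 1.0 was diluted to OD600 = 0.3, and 70 µl went into 384-well plates acoustically predosed with drug (final 10 µM) in SM medium for 24 h. After paraformaldehyde fixation, cells were imaged by automated confocal microscopy and analysed in Harmony, giving the mean cell pixel area per well. Each value is the average of 3 replicates. Same SeMeCo high-content imaging drug screen: Selleck FDA-approved drugs at 10 µM, 24 h in SM medium, 384-well plates, 3 replicates.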

[2] = system: Saccharomyces cerevisiae BY4741 SeMeCo community; assay: z-score of prototroph abundance vs DMSO median; higher = larger share of this subpopulation than in DMSO controls; details: 10 µM; 24 h; SM minimal medium; subpopulation (auxotrophy): Prototroph
In short: (§1)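 Scoring was based on each subpopulation's abundance, expressed as a z-score against the vehicle-well median. A Saccharomyces cerevisiae BY4741 community with four plasmids, each restoring one auxotrophy and encoding a distinct fluorescent protein, was pre-grown overnight to OD600 1.0, diluted to 0.3, and added at 70 µl to 384-well plates acoustically predosed with library drugs (10 µM final). It then grew 24 h in minimal SM medium before paraformaldehyde fixation and automated confocal microscopy, with single-auxotroph fluorescent strains setting thresholds and autofluorescence correction.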

[3] = system: Saccharomyces cerevisiae BY4741 SeMeCo community; assay: z-score of subpopulation abundance vs DMSO median, subpopulation auxotrophic for M; higher = larger share of this subpopulation than in DMSO controls; details: 10 µM; 24 h; SM minimal medium; subpopulation (auxotrophy): M
In short: as §1

[4] = system: Saccharomyces cerevisiae BY4741 SeMeCo community; assay: z-score of subpopulation abundance vs DMSO median, subpopulation auxotrophic for L; higher = larger share of this subpopulation than in DMSO controls; details: 10 µM; 24 h; SM minimal medium; subpopulation (auxotrophy): L
In short: as §1

[5] = system: Saccharomyces cerevisiae BY4741 SeMeCo community; assay: z-score of subpopulation abundance vs DMSO median, subpopulation auxotrophic for U; higher = larger share of this subpopulation than in DMSO controls; details: 10 µM; 24 h; SM minimal medium; subpopulation (auxotrophy): U
In short: as §1

[6] = system: Saccharomyces cerevisiae BY4741 SeMeCo community; assay: z-score of subpopulation abundance vs DMSO median, subpopulation auxotrophic for HM; higher = larger share of this subpopulation than in DMSO controls; details: 10 µM; 24 h; SM minimal medium; subpopulation (auxotrophy): HM
In short: as §1

[7] = system: Saccharomyces cerevisiae BY4741 SeMeCo community; assay: z-score of subpopulation abundance vs DMSO median, subpopulation auxotrophic for HU; higher = larger share of this subpopulation than in DMSO controls; details: 10 µM; 24 h; SM minimal medium; subpopulation (auxotrophy): HU
In short: as §1

[8] = system: Saccharomyces cerevisiae BY4741 SeMeCo community; assay: z-score of subpopulation abundance vs DMSO median, subpopulation auxotrophic for UM; higher = larger share of this subpopulation than in DMSO controls; details: 10 µM; 24 h; SM minimal medium; subpopulation (auxotrophy): UM
In short: as §1

[9] = system: Saccharomyces cerevisiae BY4741 SeMeCo community; assay: z-score of subpopulation abundance vs DMSO median, subpopulation auxotrophic for HL; higher = larger share of this subpopulation than in DMSO controls; details: 10 µM; 24 h; SM minimal medium; subpopulation (auxotrophy): HL
In short: as §1

[10] = system: Saccharomyces cerevisiae BY4741 SeMeCo community; assay: z-score of subpopulation abundance vs DMSO median, subpopulation auxotrophic for HLU; higher = larger share of this subpopulation than in DMSO controls; details: 10 µM; 24 h; SM minimal medium; subpopulation (auxotrophy): HLU
In short: as §1

[11] = system: Saccharomyces cerevisiae BY4741 SeMeCo community; assay: z-score of subpopulation abundance vs DMSO median, subpopulation auxotrophic for HUM; higher = larger share of this subpopulation than in DMSO controls; details: 10 µM; 24 h; SM minimal medium; subpopulation (auxotrophy): HUM
In short: as §1

[12] = system: Saccharomyces cerevisiae BY4741 SeMeCo community; assay: z-score of subpopulation abundance vs DMSO median, subpopulation auxotrophic for LUM; higher = larger share of this subpopulation than in DMSO controls; details: 10 µM; 24 h; SM minimal medium; subpopulation (auxotrophy): LUM
In short: as §1

[13] = system: Saccharomyces cerevisiae BY4741 SeMeCo community; assay: z-score of subpopulation abundance vs DMSO median, subpopulation auxotrophic for H; higher = larger share of this subpopulation than in DMSO controls; details: 10 µM; 24 h; SM minimal medium; subpopulation (auxotrophy): H
In short: as §1

[14] = system: Saccharomyces cerevisiae BY4741 SeMeCo community; assay: z-score of subpopulation abundance vs DMSO median, subpopulation auxotrophic for LM; higher = larger share of this subpopulation than in DMSO controls; details: 10 µM; 24 h; SM minimal medium; subpopulation (auxotrophy): LM
In short: as §1

[15] = system: Saccharomyces cerevisiae BY4741 SeMeCo community; assay: z-score of subpopulation abundance vs DMSO median, subpopulation auxotrophic for HLUM; higher = larger share of this subpopulation than in DMSO controls; details: 10 µM; 24 h; SM minimal medium; subpopulation (auxotrophy): HLUM
In short: as §1

[16] = system: Saccharomyces cerevisiae BY4741 SeMeCo community; assay: z-score of subpopulation abundance vs DMSO median, subpopulation auxotrophic for LU; higher = larger share of this subpopulation than in DMSO controls; details: 10 µM; 24 h; SM minimal medium; subpopulation (auxotrophy): LU
In short: as §1

[17] = system: Saccharomyces cerevisiae BY4741 SeMeCo community; assay: z-score of subpopulation abundance vs DMSO median, subpopulation auxotrophic for HLM; higher = larger share of this subpopulation than in DMSO controls; details: 10 µM; 24 h; SM minimal medium; subpopulation (auxotrophy): HLM
In short: as §1

SMILES | mean cell size [1] | z-score of prototroph abundance [2] | z-score of subpopulation abundance [3] | z-score of subpopulation abundance [4] | z-score of subpopulation abundance [5] | z-score of subpopulation abundance [6] | z-score of subpopulation abundance [7] | z-score of subpopulation abundance [8] | z-score of subpopulation abundance [9] | z-score of subpopulation abundance [10] | z-score of subpopulation abundance [11] | z-score of subpopulation abundance [12] | z-score of subpopulation abundance [13] | z-score of subpopulation abundance [14] | z-score of subpopulation abundance [15] | z-score of subpopulation abundance [16] | z-score of subpopulation abundance [17]
CC1=C(C(=O)O)N2C(=O)[C@@H](NC(=O)[C@H](N)C3=CCC=CC3)[C@H]2SC1 [Cefradine] | 12.12 ± 0.02 | 0.86 | -0.36 | 0.14 | 0.07 | -0.73 | -0.92 | -0.6 | 0.06 | -0.16 | -0.79 | -0.81 | – | – | – | – | –
CN[C@H]1C(=O)N[C@@H]2Cc3ccc(cc3)Oc3cc4cc(c3O[C@@H]3O[C@H](C(=O)O)[C@@H](O)[C@H](O)[C@H]3NC(=O)CCCCCCCCC(C)C)Oc3ccc(cc3Cl)[C@@H](O)[C@@H]3NC(=O)[C@H](NC(=O)[C@@H]4NC(=O)[C@@H](NC2=O)c2cc(cc(O)c2Cl)Oc2cc1ccc2O)c1ccc(O)c(c1)-c1c(O[C@H]2O[C@H](CO)[C@@H](O)[C@H](O)[C@@H]2O)cc(O)cc1[C@@H](C(=O)NCCCN(C)C)NC3=O [Dalbavancin] | 12.8 ± 0.072 | -0.15 | -4.48 | -0.21 | 1.53 | -1.02 | 3.63 | -0.56 | 1.2 | 2.43 | 1.97 | 0.72 | 4.04 | -1.16 | 0.69 | – | –
CN1CCc2cc3c(cc2C(=O)Cc2ccc4c(c2C1)OCO4)OCO3 [Protopine] | 12.2 ± 0.13 | -0.56 | – | 1.72 | -0.67 | -0.3 | -0.45 | -0.23 | 1.17 | 0.88 | 0.19 | 1.38 | – | 1.78 | 0.9 | 1.45 | 0.14
Nc1c(CC(=O)O)cccc1C(=O)c1ccc(Br)cc1 [Bromfenac Sodium] | 12.5 ± 0.043 | -0.27 | – | -0.45 | 0.73 | -0.15 | 0.19 | 0.59 | -0.68 | -0.92 | 0.05 | 0.39 | -0.02 | -0.28 | 0.3 | -0.11 | -0.09
OC(c1ccccc1)(c1ccccc1)C12CC[N+](CCOCc3ccccc3)(CC1)CC2 [Umeclidinium bromide] | 12.49 ± 0.074 | 0.82 | -0.28 | 0.22 | -0.23 | – | -0.27 | -1.45 | -0.7 | -0.12 | -0.43 | -0.49 | -0.1 | -0.42 | -0.28 | – | –
CC(C)C(=O)c1c(C(C)C)nn2ccccc12 [Ibudilast] | 12.6 ± 0.22 | 0.24 | -0.62 | – | 1.05 | -1.12 | 0.99 | – | -0.96 | -0.65 | -0.38 | -0.2 | -1.02 | -0.43 | -0.23 | – | -0.49
CCCCCOc1ccc(-c2cc(-c3ccc(C(=O)N[C@H]4C[C@@H](O)[C@@H](O)NC(=O)[C@@H]5[C@@H](O)[C@@H](C)CN5C(=O)[C@H]([C@H](O)CC(N)=O)NC(=O)[C@H]([C@H](O)[C@@H](O)c5ccc(O)c(OS(=O)(=O)O)c5)NC(=O)[C@@H]5C[C@@H](O)CN5C(=O)[C@H]([C@@H](C)O)NC4=O)cc3)no2)cc1 [Micafungin Sodium] | – | -14.6 | -8.01 | – | -1.73 | 1.38 | 13.2 | – | 42.5 | 12 | – | 4.1 | – | 0.72 | 86.5 | – | 61.8
NC(=O)N1c2ccccc2C=Cc2ccccc21 [Carbamazepine] | 12.5 ± 0.21 | 0.13 | -0.29 | 0.25 | – | -0.61 | -0.56 | -0.23 | -0.72 | 0.32 | -0.5 | 0.24 | -0.43 | 0.14 | -0.25 | – | –
COc1cc(NS(=O)(=O)c2ccc(N)cc2)nc(OC)n1 [SulfadiMethoxine sodium] | 12.4 ± 0.15 | 0.53 | 0.96 | -0.99 | -0.68 | – | 0.29 | -0.12 | -0.28 | -0.72 | -0.22 | -0.37 | -0.13 | -0.45 | -0.21 | – | –
CC[C@H](C)[C@H](N)C1=N[C@H](C(=O)N[C@@H](CC(C)C)C(=O)N[C@H](CCC(=O)O)C(=O)N[C@H](C(=O)N[C@H]2CCCCNC(=O)[C@H](CC(N)=O)NC(=O)[C@@H](CC(=O)O)NC(=O)[C@H](Cc3cnc[nH]3)NC(=O)[C@@H](Cc3ccccc3)NC(=O)[C@H]([C@@H](C)CC)NC(=O)[C@@H](CCCN)NC2=O)[C@@H](C)CC)CS1 [Bacitracin] | – | -2.14 | -0.01 | – | 0.29 | 1.2 | 2.07 | 0.03 | 3.67 | 3.61 | 1.59 | 0.84 | 3.13 | 1.28 | 1.51 | – | 1.35
COC(=O)C1=C(C)NC(C)=C(C(=O)OC(C)C)C1c1cccc2nonc12 (stereo unspecified) [Isradipine] | 12.49 ± 0.11 | -0.42 | -0.1 | – | 0.74 | -0.24 | 0.75 | 1.06 | -0.52 | 0.04 | 0.44 | -0.39 | -0.09 | -1.09 | 0.04 | – | –
O=C(O)c1cc(=O)c2c(OCC(O)COc3cccc4oc(C(=O)O)cc(=O)c34)cccc2o1 [Disodium Cromoglycate] | 12.1 ± 0.22 | 0.23 | – | -1.19 | 0.66 | -0.13 | 0.68 | -0.22 | -1.3 | -0.29 | -0.62 | -0.55 | -0.75 | -0.12 | -0.81 | -0.38 | -0.04
Fc1ccc(C(c2ccc(F)cc2)N2CCN(C/C=C/c3ccccc3)CC2)cc1 [Flunarizine 2HCl] | 12.38 ± 0.06 | -1.16 | -0.21 | 2.04 | -0.07 | – | 0.97 | -0.39 | 0.64 | 0.59 | – | – | 0.98 | 1.5 | 1.3 | – | 1.25
Cc1nc(=O)c2cc(CN(C)c3ccc(C(=O)N[C@@H](CCC(=O)O)C(=O)O)s3)ccc2[nH]1 [Raltitrexed] | 13.1 ± 0.36 | 1.91 | – | -0.42 | -1.11 | -0.66 | -2.1 | -2.8 | – | -0.94 | -1.9 | -2.16 | – | -0.75 | -1.38 | -1.62 | -0.97
